Out of some 300,000 compounds screened, about 65 (0.02%) were called active.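 Rule for the calls: active = lowest replicate activity score at least 50, where 100 means six control SD above control mean; inconclusive = lowest score under 50 but half or more replicates reach 50; inactive = the rest.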 The sample as a whole holds a higher share of actives than the screen did.
Experiment: perturbers of mRNA poly(A) processing – luminescence, S. cerevisiae, primary screen (AID 1875);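 note: yeast exposed to compound for 9 h at 30 °C; higher score means more reporter readthrough which indicates perturbed polyadenylation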
Settings: S. cerevisiae SKY197-pL101 polyadenylation reporter, beta-gal luminescence; at 12 µM; stronger effect = higher value; efflux-impaired pdr1/pdr3 knockout yeast; score 100 = 6 SD above DMSO

Activity score, inactive:
CSc1ncc(C(=O)Nc2ccc(C)cc2C)c(C)n1 2.7%, Cc1cccc(N(C(=O)c2sc(C)nc2C)C(C(=O)NCC2CCCO2)c2ccccc2)c1 (stereo not given) -7.81%, O=C(NN1C(=O)C2C3C=CC(O3)C2C1=O)c1ccncc1 (stereo not given) 2.42%, S=C(c1ccc(-c2ccccc2)o1)N1CCCCC1 -23.1%, CC(C)=CC(=O)Nc1nnc(-c2ccc(F)cc2)s1 24%, Cc1ccc(OCC(=O)NCCCNC(=O)c2cccnc2)cc1C 0.135%, O=C(NCc1ccco1)c1ccc(NS(=O)(=O)c2cccc([N+](=O)[O-])c2)cc1 -6.5%, COC(=O)c1ccccc1NC(=O)C1CCN(C(=O)N2CCOc3ccccc32)CC1 8.38%, Cn1c(N)c(C(=O)COC(=O)/C=C/c2ccc(OC(F)F)cc2)c(=O)n(C)c1=O 0.664%, CCOC(=O)CNC(=O)CSc1ccc2nnc(-c3cccnc3)n2n1 7.59%, O=C(c1snnc1-c1ccccc1)N1CCOCC1 18.7%, CN(Cc1nc(-c2cnccn2)no1)Cc1n[nH]c2c1CCCCC2 -15.8%, CCNC(=O)CC1C(=O)N(c2ccc(OC)cc2)C(=O)N1CCOC (stereo not given) 13.9%, NC(N)=Nc1nc2ccc(Br)cc2c(=O)[nH]1 11.2%, CCN1C(=O)N[C@@H](CCc2ccccc2)C(C(=O)OC)=C1C -17.2%, Cc1ccc(C(=O)NC2CCCC(C)C2C)cc1S(=O)(=O)N1CCCCC1 (stereo not given) 0.169%, Cc1c(Br)cc(C(=O)N2CCCCCC2)c(C)c1C -12.8%, COc1cccc(-n2c(=S)sc3c(=O)n(-c4ccccc4C)c(SCC(=O)O)nc32)c1 27.3%, CC1(C)C(C=C(Cl)Cl)C1C(=O)N(Cc1ccc(Cl)cc1)C1CCS(=O)(=O)C1 (stereo not given) -12.2%, C/C(CC(=O)Nc1ccc(N(C)C)cc1)=N\NC(=O)c1ccccc1F -2.05%, CCN(CC)c1ccc(C(=O)Nn2c(C)nc3ccccc3c2=O)cc1 -0.748%, O=C1CSc2ccc(S(=O)(=O)NCc3ccccc3)cc2N1 3.02%, CCc1ccc2nc3sc(C(=O)Nc4nnc(CC)s4)c(N)c3cc2c1 34.8%, COc1cc(OC)c(-n2cc(-c3ccc(Cl)cc3)[nH]c2=O)cc1Cl -4.07%, CN(CCOc1ccccc1)Cc1nc2cc(Cl)ccc2c(=O)[nH]1 6.63%

Source: PubChem BioAssay AID1875 (Broad Institute, 2009)
